Five compounds from PubChem BioAssay (NCATS) can be followed below.

Each structure is given as a SMILES string. Inconclusive results are not listed. Calls of active or inactive are those of the source. Unless noted, the call rests on the fitted dose curve; in most records, active means well fitted curve in the direction sought with a large enough effect; inconclusive means small, poorly fitted or top-dose-only effect, or another doubt; inactive means no such curve, though single readings can be large; an effect the other way counts as inactive or inconclusive.

Assay [1] in a line: Confirmation and Secondary Assay for Modulators of Hemoglobin Beta Chain Splicing at IVS2 705 locus (AID 930).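 Further: HeLa cells stably expressing the EGFP-705 splicing reporter; GFP fluorescence per well restored by corrected splicing of the IVS2-705 intron in EGFP; % of control where 0% means no effect.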 In a few lines:
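HeLa EGFP-705 reporter; 500 cells/well, o/n 37C 5% CO2; cpd 2 d; 488 ex/500-520 em laser scan; total peak GFP intensity/well. Ref: 500 nM […] antisense PNA.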

A short description of assay [2]: qHTS Assay for Lipid Storage Modulators (AID 1519; calls by dose curve; on activity change, negative = inhibition: on the % scale 0 is the no-effect control and ±100 the full control effect). The note with it: Drosophila S3 cells, BODIPY lipid droplet/cell ratio, laser cytometry, cells loaded with oleic acid; for activity change, negative = inhibition: at 57.5 µM (top of the series). In a few lines: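 Cells seeded at 5,000 per well were treated with compounds over a concentration series and loaded with oleic acid (400 uM, as added). Lipid droplet fluorescence (488 nm excitation, 500-530 nm channel) was read by laser-scanning cytometry and normalized to 20 uM Triacsin C.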
In general terms: qHTS replaces the single test concentration by a dilution series.

The target of assay [3] is Ubiquitin carboxyl-terminal hydrolase 1 (Homo sapiens) (UniProt O94782). The experiment in a line: Inhibitors of USP1/UAF1: Pilot qHTS (AID 504865).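 Further: rhodamine fluorescence freed from ubiquitin-rhodamine substrate followed over time; top concentration of the series differs between compounds; on the % scale 0 is the no-effect control and ±100 the full control effect; nearly all actives have a fitted effect of over 35% in size.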 In a few lines: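 USP1/UAF1 complex (1nM) preincubated with compound 15 min at room temperature, then Ub-Rho substrate (150nM final) added. Fluorescence read kinetically at 480/540 nm, 6 reads every 60 seconds. Buffer: 50mM HEPES pH 7.8, 0.5mM EDTA, 0.1 mg/ml BSA, 1mM TCEP, 0.01% Tween-20.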

A short description of assay [4]: qHTS profiling for inhibitors of Plasmodium falciparum proliferation (AID 504749).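 Further: 0% = DMSO vehicle and full inhibition = artemisinin control; nearly all actives have a fitted effect of over 60% in size.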 The note with it: P. falciparum in erythrocytes, SYBR Green DNA, 72 h, at 28.7 µM (top of the series). In a few lines:
(§1)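 SYBR Green fluorescence (ex 485 nm, em 535 nm) reports parasite DNA after 72 h compound exposure of infected red cells at 0.3% parasitemia, 2.5% hematocrit; signal normalized to 0.29 uM artemisinin and vehicle wells.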

In a further assay the test system is C2A. The description is as above. The note with it: P. falciparum in erythrocytes, SYBR Green DNA, 72 h; series mostly up to 12.8 µM. In a few lines:
as §1

Another assay deals with CP185. Described as above. The note with it: P. falciparum in erythrocytes, SYBR Green DNA, 72 h; series mostly up to 12.8 µM. In a few lines:
as §1

The subject of a further assay is CP201. Described as above. The note with it: P. falciparum in erythrocytes, SYBR Green DNA, 72 h; series mostly up to 12.8 µM. In a few lines:
as §1

The subject of another assay is CP211. The assay is described as above. The note with it: P. falciparum in erythrocytes, SYBR Green DNA, 72 h; series mostly up to 12.8 µM. In a few lines: as §1
Another assay has as its system CP238. The description is as above. The note with it: P. falciparum in erythrocytes, SYBR Green DNA, 72 h; series mostly up to 12.8 µM. In a few lines: as §1
In the next assay the test system is CP262. The description is as above. The note with it: P. falciparum in erythrocytes, SYBR Green DNA, 72 h; series mostly up to 12.8 µM. In a few lines:
as §1

In a further assay the test system is CP268. Described as above. The note with it: P. falciparum in erythrocytes, SYBR Green DNA, 72 h; series mostly up to 12.8 µM. In a few lines: as §1
The next assay has as its system CP269. Described as above. The note with it: P. falciparum in erythrocytes, SYBR Green DNA, 72 h; series mostly up to 12.8 µM. In a few lines:
as §1

The subject of the next assay is CP305. The assay is described as above. The note with it: P. falciparum in erythrocytes, SYBR Green DNA, 72 h; series mostly up to 12.8 µM. In a few lines:
as §1

Another assay deals with CP315. The description is as above. The note with it: P. falciparum in erythrocytes, SYBR Green DNA, 72 h; series mostly up to 12.8 µM. In a few lines: as §1
The test system of the next assay is CP325. The description is as above. The note with it: P. falciparum in erythrocytes, SYBR Green DNA, 72 h; series mostly up to 12.8 µM. In a few lines: as §1
A further assay concerns CP329. The description is as above. The note with it: P. falciparum in erythrocytes, SYBR Green DNA, 72 h; series mostly up to 12.8 µM. In a few lines:
as §1

Another assay relates to FAB9. The assay is described as above. The note with it: P. falciparum in erythrocytes, SYBR Green DNA, 72 h; series mostly up to 12.8 µM. In a few lines:
as §1

A further assay relates to JCK. The assay is described as above. The note with it: P. falciparum in erythrocytes, SYBR Green DNA, 72 h; series mostly up to 12.8 µM. In a few lines:
as §1

The test system of another assay is PC15. The assay is described as above. The note with it: P. falciparum in erythrocytes, SYBR Green DNA, 72 h; series mostly up to 12.8 µM. In a few lines:
as §1

For another assay, the system named is PC49. The assay is described as above. The note with it: P. falciparum in erythrocytes, SYBR Green DNA, 72 h; series mostly up to 12.8 µM. In a few lines:
as §1

[5] abbreviates: measured here: cell count channel max response.
Where [6] appears, read: measured here: lipid channel max response.

Chain of Ubiquitin carboxyl-terminal hydrolase 1 (Homo sapiens) (O94782 whole entry, looked up): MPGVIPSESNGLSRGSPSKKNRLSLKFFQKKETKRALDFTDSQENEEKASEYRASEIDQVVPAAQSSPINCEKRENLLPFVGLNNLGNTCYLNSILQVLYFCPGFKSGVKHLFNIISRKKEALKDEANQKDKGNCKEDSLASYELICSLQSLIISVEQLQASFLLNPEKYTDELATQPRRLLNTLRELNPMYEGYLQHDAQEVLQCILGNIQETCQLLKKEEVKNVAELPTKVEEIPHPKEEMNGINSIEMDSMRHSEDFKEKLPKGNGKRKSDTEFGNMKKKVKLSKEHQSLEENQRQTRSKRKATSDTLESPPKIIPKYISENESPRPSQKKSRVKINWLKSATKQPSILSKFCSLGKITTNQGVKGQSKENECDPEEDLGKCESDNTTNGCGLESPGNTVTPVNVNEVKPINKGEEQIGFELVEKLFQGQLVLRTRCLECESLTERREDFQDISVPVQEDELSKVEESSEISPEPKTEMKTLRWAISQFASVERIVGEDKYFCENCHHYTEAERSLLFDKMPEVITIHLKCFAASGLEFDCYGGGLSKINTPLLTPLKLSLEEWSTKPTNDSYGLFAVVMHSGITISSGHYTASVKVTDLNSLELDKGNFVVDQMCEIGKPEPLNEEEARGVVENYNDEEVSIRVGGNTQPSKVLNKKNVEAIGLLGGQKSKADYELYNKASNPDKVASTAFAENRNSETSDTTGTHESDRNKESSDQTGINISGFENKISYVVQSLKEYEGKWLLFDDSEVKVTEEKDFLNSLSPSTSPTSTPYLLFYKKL

On to `CC(C)C1CCC(C(=O)NC(Cc2ccccc2)C(=O)O)CC1` (stereo not given), for which the Potency result (in [1]; in assay [3]; with C2A; with CP185; with CP201; in the assay with CP211) was “inactive” in each case. For the same compound, the Potency entry with CP238, in the assay on CP262, in the assay with CP268, in the assay on CP269, in the assay on CP305 and in the assay with CP315 was “inactive” in each case. Moreover, the Potency entry with CP325, in the assay with CP329, in the assay with FAB9, in the assay with JCK, in the assay on PC15 and in the assay on PC49 was “inactive” throughout. Further, the activity change, negative = inhibition in [2] is 5.23% (inactive). Besides, the figures for the max response in assay [2] (setting [5]) and in assay [2] (setting [6]) were 2.86% and 10.2%, respectively. Moreover, the activity, negative = inhibition was -12% (inactive) in assay [4] (parasite line A) and 8.36% (inactive) in assay [4] (parasite line B).
Take `CC1=C(CCC(=O)O)c2cc3nc(cc4[nH]c(cc5[nH]c(cc1n2)c(C)c5C(C)O)c(C)c4C(C)O)C(C)=C3CCC(=O)O` (stereo not given): the Potency entry in assay [1] and in assay [3] was “inactive” throughout. In [2], the activity change, negative = inhibition is 3.12% (inactive). Further, the max response in [2] (setting [5]) came out at 12.6%; in [2] (setting [6]), 18.6%.
For the compound `CN1CC(=O)N=C1N`, the Potency entry (in assay [1]; in assay [3]; in the assay on C2A; in the assay with CP185; with CP201; in the assay on CP211) was “inactive” in each case. The Potency entry in the assay with CP238, in the assay on CP262, in the assay with CP268, in the assay with CP269, in the assay with CP305 and in the assay with CP315 was “inactive” each time. Besides, the Potency entry in the assay on CP325, with CP329, with FAB9, with JCK, in the assay with PC15 and with PC49 was “inactive” throughout. Moreover, the activity change, negative = inhibition in assay [2] is 4.35% (inactive). The max response stood at 5.89% in [2] (setting [5]) and 9.11% in [2] (setting [6]). For the same compound, the activity, negative = inhibition in assay [4] (parasite line A) is 1.94% (inactive); in assay [4] (parasite line B), 0.298% (inactive).
For `C[C@]12C=CC(=O)C=C1CCC1C2C(O)C[C@]2(C)C1CC[C@]2(O)C(=O)CO` (stereo not given in full), the Potency entry (in assay [1]; in assay [3]; in the assay with C2A; in the assay with CP185; in the assay with CP201; in the assay on CP211) was “inactive” in each case. Besides, the Potency result in the assay on CP238, in the assay on CP262, with CP268, in the assay with CP269, with CP305 and in the assay with CP315 was “inactive” throughout. Moreover, the Potency result with CP325, in the assay with CP329, in the assay with FAB9, with JCK, in the assay with PC15 and in the assay on PC49 was “inactive” each time. Besides, the activity change, negative = inhibition in [2] is 4.07% (inactive). Also, the max response was found to be 19.1% in assay [2] (setting [5]) and 24.5% in assay [2] (setting [6]). Also, the activity, negative = inhibition in assay [4] (parasite line A) is 13% (inactive); in assay [4] (parasite line B) it was 6.28% (inactive).
For `CN(C)CCc1c[nH]c2ccc(CC3COC(=O)N3)cc12` (stereo not given), the Potency result (in [1]; in the assay with C2A; in the assay on CP185; in the assay on CP201; with CP211; in the assay on CP238) was “inactive” in each case. Also, the Potency entry with CP268, in the assay on CP269, with CP305, with CP315, with CP325 and in the assay with CP329 was “inactive” each time. Besides, the Potency result in the assay on FAB9, in the assay on JCK, with PC15 and in the assay with PC49 was “inactive” each time. Besides, in assay [2], the activity change, negative = inhibition was 10.6% (inactive). Moreover, the results for the max response in assay [2] (setting [5]) and in assay [2] (setting [6]) were -1.36% and 11.4%, respectively. The activity, negative = inhibition in assay [4] (parasite line A) is -2.15% (inactive); in assay [4] (parasite line B) it was 12.7% (inactive).
